Test systems include SK-MEL-2 melanoma; EKVX NSCLC; SN12C renal; UO-31 renal; TK-10 renal; ACHN renal; CAKI-1 renal; A498 renal; CCRF-CEM leukemia; MOLT-4 leukemia.
What all share (assay): NCI-60 one-dose screen, 48 h (100 = growth as untreated, 0 = no growth, -100 = all killed)
Common to all, as to settings: 10 µM unless noted

For 15 compounds, growth results are on record in PubChem BioAssay (NCI).

This is part of a sample that, as a whole, favours compounds with a hit. Of some 83,000 tested, about 20% had one in any assay.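 In brief: 96-well plates, 48 h treatment, single concentration, percent growth endpoint.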 Values without a mark were called inactive. Activity calls are given as the source filed them. The calls were made as follows: active = growth percent below 10; inactive = the rest.

On to `Cc1nc(-c2ccccc2)cc2c(O)c(C(=O)N/N=C/Cc3ccccc3)[nH]c(=O)c12`, for which the growth in the assay on SK-MEL-2 melanoma is 102%; with EKVX NSCLC it was 103%; in the assay on SN12C renal, 104%; in the assay with UO-31 renal, 95.1%; with TK-10 renal, 109%; with ACHN renal, 104%. The growth was 111% with CAKI-1 renal, 94.5% in the assay with A498 renal, 92.4% in the assay on CCRF-CEM leukemia and 90.5% in the assay on MOLT-4 leukemia.
Turning to `O=C(c1ccc2ncc(-c3nc(NC4CC4)ncc3F)n2c1)N1CCOCC1`, the growth in the assay on SK-MEL-2 melanoma was 27.7%; in the assay with EKVX NSCLC, 49.2%; in the assay with SN12C renal, 30.1%; with UO-31 renal, -33.4% (active); in the assay with TK-10 renal, 41.9%; in the assay on ACHN renal, 0.254% (active). The growth in the assay with CAKI-1 renal is 3.25% (active); in the assay on A498 renal, -30.3% (active); in the assay with CCRF-CEM leukemia, 19.5%; with MOLT-4 leukemia it was 16%.
Regarding `O=c1ccc2ccccc2o1`, the growth was 101% in the assay on SK-MEL-2 melanoma; 109% with EKVX NSCLC; 109% in the assay with SN12C renal; 89.9% with UO-31 renal; 98.3% in the assay on TK-10 renal; 93.8% in the assay on ACHN renal. Also, the growth in the assay on CAKI-1 renal was 89.7%; in the assay with A498 renal it was 96.4%; with CCRF-CEM leukemia, 87.4%.
On to `Cc1cc[n+](CCc2ccccc2)cc1`, for which the growth in the assay with SK-MEL-2 melanoma was 107%; in the assay on EKVX NSCLC, 80.6%.
Take `O=C(NCc1cccnc1)c1ccc([N+](=O)[O-])o1`: the growth was -16.7% (active) in the assay on SK-MEL-2 melanoma; 62.1% with EKVX NSCLC; -53.4% (active) in the assay on SN12C renal; 2.12% (active) with UO-31 renal; -30.5% (active) in the assay on TK-10 renal; 34.5% in the assay with ACHN renal. The growth was -3.61% (active) in the assay with CAKI-1 renal, 9.84% (active) in the assay with A498 renal, 54.4% with CCRF-CEM leukemia and 65.8% in the assay on MOLT-4 leukemia.
With `O=C1c2cc(S(=O)(=O)O)ccc2C(=O)c2c1cccc2[N+](=O)[O-]`, the growth in the assay with SK-MEL-2 melanoma is 108%; in the assay on EKVX NSCLC, 120%; in the assay with SN12C renal it was 103%; in the assay on UO-31 renal, 85.3%; in the assay with TK-10 renal, 116%; with ACHN renal, 111%. Moreover, the growth in the assay on CAKI-1 renal was 102%; in the assay on A498 renal, 103%; with CCRF-CEM leukemia, 97.8%; in the assay with MOLT-4 leukemia, 100%.
On to `O=C(c1ccccc1)C(Br)C(Br)c1cccc([N+](=O)[O-])c1` (stereo unspecified), for which the growth in the assay with SK-MEL-2 melanoma was 69.8%; with EKVX NSCLC it was 101%; in the assay with SN12C renal, 67.1%; in the assay on UO-31 renal, -74.8% (active); in the assay on TK-10 renal it was -25.4% (active); with ACHN renal it was -87.9% (active). In addition, the growth is -25.5% (active) in the assay on CAKI-1 renal, 48.2% in the assay on A498 renal, -15.7% (active) in the assay with CCRF-CEM leukemia and 3.67% (active) in the assay with MOLT-4 leukemia.
Turning to `CCN1CCN(c2nc3ccccc3c3c(=O)c4cc(F)ccc4sc23)CC1`, the growth was 98.8% with SK-MEL-2 melanoma; 82.8% with EKVX NSCLC; 80.7% in the assay with SN12C renal; 44% with UO-31 renal; 85.2% in the assay on TK-10 renal; 59.4% with ACHN renal. Also, the growth was 67.9% in the assay with CAKI-1 renal, 28.9% in the assay with A498 renal, 68.5% with CCRF-CEM leukemia and 27.9% in the assay with MOLT-4 leukemia.
Take `CC(C)N1CCN(c2ccc(OC[C@H]3CO[C@](Cn4cncn4)(c4ccc(Cl)cc4Cl)O3)cc2)CC1`: the growth with SK-MEL-2 melanoma was 95%; with EKVX NSCLC it was 91.4%; with SN12C renal it was 81.2%; in the assay on UO-31 renal it was 98.7%; in the assay on TK-10 renal, 91.5%; in the assay on ACHN renal, 102%. For the same compound, the growth in the assay on CAKI-1 renal is 79.3%; in the assay with A498 renal, 76.7%; in the assay on CCRF-CEM leukemia, 82.6%; in the assay on MOLT-4 leukemia it was 86.2%.
Regarding `O=[N+]([O-])c1ccc(C=C2C(Cl)=C(Cl)C(Cl)=C2Cl)cc1`, the growth in the assay on SK-MEL-2 melanoma was 102%; with EKVX NSCLC it was 91.6%; in the assay with SN12C renal, 52.3%; with UO-31 renal it was -19.8% (active); in the assay on TK-10 renal, 28.3%; with ACHN renal, 45.5%. The growth with CAKI-1 renal is 53%; in the assay on A498 renal it was 104%; in the assay on CCRF-CEM leukemia, 15.7%; with MOLT-4 leukemia it was 5.43% (active).
With `CSC1=CC(=O)c2ccccc2C1=O`, the growth with SK-MEL-2 melanoma is 96.1%; in the assay on EKVX NSCLC it was 89.6%; in the assay with SN12C renal, 97%; in the assay on UO-31 renal it was 28%; in the assay on TK-10 renal, 97.9%; in the assay with ACHN renal, 24%. Besides, the growth in the assay with CAKI-1 renal is 33.6%; in the assay with A498 renal, 91.5%; in the assay on CCRF-CEM leukemia, -16.7% (active); in the assay with MOLT-4 leukemia, -21.7% (active).
For the compound `COc1ccc(S(=O)(=O)c2ccc(C(N)=O)cc2)cc1NC(=O)c1[nH]c(C)c2c1CCCCC2=O`, the growth was 74.1% in the assay on SK-MEL-2 melanoma; 75% in the assay with EKVX NSCLC; 76.7% in the assay with SN12C renal; 78.5% with UO-31 renal; 81.1% in the assay with TK-10 renal; 101% with ACHN renal. Also, the growth in the assay on CAKI-1 renal is 93.4%; in the assay with A498 renal, 11.1%; with CCRF-CEM leukemia it was 56.6%; with MOLT-4 leukemia it was 49.4%.
Consider `Cn1cc(C(=O)NCCC(=N)N)cc1NC(=O)CN=C(N)N`, for which the growth with SK-MEL-2 melanoma was 105%; in the assay on EKVX NSCLC, 103%; in the assay on SN12C renal, 95.6%; with UO-31 renal it was 84%; in the assay with TK-10 renal, 109%; with ACHN renal, 102%. Further, the growth with CAKI-1 renal was 99.1%; with A498 renal it was 108%; in the assay on CCRF-CEM leukemia, 100%; with MOLT-4 leukemia, 103%.
As for `O=C1C=CC(=O)N1CCCCCCCCCCN1C(=O)C=CC1=O`, the growth in the assay with SK-MEL-2 melanoma is 96%; in the assay on EKVX NSCLC it was 97.8%; in the assay with SN12C renal it was 94.8%; with UO-31 renal it was 48.2%; in the assay with TK-10 renal it was 106%; with ACHN renal, 80.3%. Moreover, the growth in the assay with CAKI-1 renal was 15.2%; in the assay with A498 renal, 147%; with CCRF-CEM leukemia, 16.5%; with MOLT-4 leukemia, 18.3%.
As to `Cc1ccc(C)c2c1sc1nc3nc4sc5ccccc5n4c(=N)c3c(=O)n12`, the growth with SK-MEL-2 melanoma is 121%; with EKVX NSCLC, 95.7%; with SN12C renal, 105%; with UO-31 renal it was 78.1%; in the assay with TK-10 renal, 162%; in the assay with ACHN renal, 99.1%. In addition, the growth is 106% with CAKI-1 renal, 69.1% with A498 renal, 81.1% in the assay on CCRF-CEM leukemia and 104% in the assay with MOLT-4 leukemia.
